Test results taken from PubChem BioAssay (Tox21).
A number with no mark means an inactive call. Records with an inconclusive call do not appear. Entries that show only a call come without a potency. Active and inactive are the calls of the source. Unless noted, calls come from the whole dose curve.

Key:
[1] = Nuclear factor erythroid 2-related factor 2/antioxidant responsive element (Nrf2/ARE) small molecule agonists: qHTS cell viability counter screen in human keratinocytes (AID 1919968; active = well fitted curve in the direction sought with a large enough effect in the repeat runs; an effect the other way counts as inactive or inconclusive; note: nearly all actives have a fitted effect of over 55% in size; note: potency is the fitted concentration of half-maximal effect)
Procedure, shortened: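 HaCaT ARE reporter line, 1,500 cells/well; 5 h settle, 37 C/5% CO2; cpd in DMSO pinned; 23 h exposure; CellTiter-Fluor, 1 h; fluorescence.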

[2] = Nuclear factor erythroid 2-related factor 2/antioxidant responsive element (Nrf2/ARE) small molecule agonists: luciferase reporter gene qHTS assay in human keratinocytes (AID 1919969); note: nearly all actives have a fitted effect of over 35% in size; note: potency is the fitted concentration of half-maximal effect
[3] = biological target: KiSS-1 receptor (Homo sapiens) (UniProt Q969F8); test: Human kisspeptin (KISS1R) small molecule agonists, calcium flux assay in KISS1R-HEK293 cells (AID 1920064; active = well fitted curve in the direction sought with a large enough effect in the repeat runs; an effect the other way counts as inactive or inconclusive)
KiSS-1 receptor (Homo sapiens), sequence (Q969F8 whole entry, looked up): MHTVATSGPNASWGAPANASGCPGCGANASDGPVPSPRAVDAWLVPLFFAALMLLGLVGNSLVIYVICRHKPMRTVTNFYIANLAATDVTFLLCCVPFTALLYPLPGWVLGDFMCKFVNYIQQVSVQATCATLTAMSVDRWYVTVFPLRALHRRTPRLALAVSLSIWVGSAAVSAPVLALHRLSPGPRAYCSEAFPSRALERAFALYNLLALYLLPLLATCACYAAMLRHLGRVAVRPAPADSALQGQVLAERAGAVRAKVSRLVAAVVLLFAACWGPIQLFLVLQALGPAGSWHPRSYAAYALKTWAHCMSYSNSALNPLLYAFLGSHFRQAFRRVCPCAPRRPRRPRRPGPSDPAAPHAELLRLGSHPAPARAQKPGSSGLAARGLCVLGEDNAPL
Procedure, shortened: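 Stable human KISS1R HEK293 line; 18 h plating, 37 C/5% CO2; calcium dye 1 h 37 C; compound pin transfer; kinetic fluorescence Ex/Em 480/540, 3 min.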

[4] = p53 small molecule agonists, cell-based qHTS assay with human liver microsomes: qHTS cell viability counter screen (AID 1963579); note: nearly all actives have a fitted effect of over 45% in size; note: potency is the fitted concentration of half-maximal effect
Procedure, shortened: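 After the 460/530 nm beta-lactamase read, CellTiter-Glo was added to the same wells and luminescence measured after 30 min at room temperature, giving viability of p53RE-bla cells treated 16 h with compounds plus microsomes and NADPH.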

[5] = p53 small molecule agonists, cell-based qHTS assay with rat liver microsomes: qHTS cell viability counter screen (AID 1963580); note: nearly all actives have a fitted effect of over 45% in size
Procedure, shortened: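 Viability is assessed in parallel with the p53 reporter read: HCT-116 p53RE-bla cells receive compounds plus rat microsomes and NADPH (0.5 mg/mL final apiece), incubate 16 h at 37 C, and then CellTiter-Glo luminescence is recorded.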

[6] = p53 small molecule agonists, cell-based qHTS assay: qHTS cell viability counter screen (AID 1963581); note: nearly all actives have a fitted effect of over 45% in size
Procedure, shortened: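 HCT-116 p53RE-bla cells, 4,000/well, plated 5 h before compound pin transfer; 16 h at 37 C; bla substrate 2 h RT; then CellTiter-Glo, 30 min RT, luminescence.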

[7] = biological target: 5-hydroxytryptamine receptor 2A (Homo sapiens) (UniProt P28223); test: 5-hydroxytryptamine receptor 2A (HTR2A) small molecule agonists, cell-based qHTS assay (AID 1963587); note: nearly all actives have a fitted effect of over 30% in size; note: potency is the fitted concentration of half-maximal effect
5-hydroxytryptamine receptor 2A (Homo sapiens), sequence (P28223 whole entry, looked up): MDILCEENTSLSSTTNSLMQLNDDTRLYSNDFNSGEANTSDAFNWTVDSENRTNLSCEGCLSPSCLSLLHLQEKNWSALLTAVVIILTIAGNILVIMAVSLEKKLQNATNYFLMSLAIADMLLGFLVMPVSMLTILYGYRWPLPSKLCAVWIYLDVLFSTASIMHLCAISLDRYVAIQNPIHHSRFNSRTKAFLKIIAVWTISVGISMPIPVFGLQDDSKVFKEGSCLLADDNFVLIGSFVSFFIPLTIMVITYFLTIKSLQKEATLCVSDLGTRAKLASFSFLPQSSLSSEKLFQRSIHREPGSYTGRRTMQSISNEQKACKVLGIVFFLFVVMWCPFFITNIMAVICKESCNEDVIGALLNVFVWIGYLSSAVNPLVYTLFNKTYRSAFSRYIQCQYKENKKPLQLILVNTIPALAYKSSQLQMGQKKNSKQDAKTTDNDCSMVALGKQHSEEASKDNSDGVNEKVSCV
Procedure, shortened: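 CHO cells stably expressing human HTR2A, plated 18 h, loaded with calcium dye 1 h at 37 C. Agonist mode: compounds added and intracellular calcium fluorescence recorded kinetically for 2 min at 1 sec intervals.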

[8] = biological target: Muscarinic acetylcholine receptor M1 (Homo sapiens) (UniProt P11229); test: Cholinergic receptor muscarinic 1 (CHRM1) small molecule antagonists, cell-based qHTS assay (AID 1963588); note: nearly all actives have a fitted effect of over 40% in size; note: potency is the fitted concentration of half-maximal effect
Muscarinic acetylcholine receptor M1 (Homo sapiens), sequence (P11229 whole entry, looked up): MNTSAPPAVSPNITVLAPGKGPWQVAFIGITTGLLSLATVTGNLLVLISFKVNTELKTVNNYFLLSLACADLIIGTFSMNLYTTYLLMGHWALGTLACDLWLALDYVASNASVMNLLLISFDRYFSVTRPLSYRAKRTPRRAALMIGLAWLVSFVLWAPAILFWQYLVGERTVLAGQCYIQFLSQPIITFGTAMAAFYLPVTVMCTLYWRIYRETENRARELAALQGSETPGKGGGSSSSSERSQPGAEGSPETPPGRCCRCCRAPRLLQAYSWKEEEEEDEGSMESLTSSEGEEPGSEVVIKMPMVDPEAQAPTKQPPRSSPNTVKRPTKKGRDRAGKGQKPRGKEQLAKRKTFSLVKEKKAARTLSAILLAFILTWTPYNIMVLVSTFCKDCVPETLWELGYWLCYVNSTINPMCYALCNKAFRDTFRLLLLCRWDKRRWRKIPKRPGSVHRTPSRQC
Procedure, shortened: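 CHRM1-CHO calcium-flux assay, antagonist mode. Cells were seeded 18 h, dye-loaded 1 h at 37 C and given compound for 5 min at RT, then acetylcholine was added at 50nM. FDSS fluorescence was read 3 min; 15 concentrations, three runs.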

[9] = biological target: Muscarinic acetylcholine receptor M1 (Homo sapiens) (UniProt P11229); test: Cholinergic receptor muscarinic 1 (CHRM1) small molecule agonists, cell-based qHTS assay (AID 1963589); note: nearly all actives have a fitted effect of over 35% in size
Procedure, shortened: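 Human M1 in stable CHO line; 18 h plating, 1 h dye load 37 C; cpd added (agonist mode); Ca2+ fluorescence kinetic read, 1 s intervals; 15 conc, 3 runs.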

[10] = cAMP Responsive Elements (CRE) small molecule agonists, cell-based qHTS assay (AID 1963590)
Procedure, shortened: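 HEK 293T CRE-bla, 2,000 cells/well, 18 h preincubation 37 C/5% CO2; cpds (DMSO) pinned, 3 h; LiveBLAzer B/G FRET substrate, 2 h RT.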

[11] = cAMP Responsive Elements (CRE) small molecule antagonists, cell-based qHTS assay (AID 1963591; active = well fitted inhibition curve with a large enough effect in the signal ratio in the repeat runs, not every such curve was filed as active; the % refers to the signal ratio)
Procedure, shortened: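 Beta-lactamase reporter read by FRET substrate (LiveBLAzer B/G) after 2 h at room temperature. CRE-bla HEK293T cells had received compound plus 0.25 uM (final) NKH477 for 3 h at 37 °C.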

[12] = biological target: Beta-2 adrenergic receptor (Homo sapiens) (UniProt P07550); test: Adrenergic beta2 receptor (ADRB2) small molecule antagonists, cell-based qHTS assay (AID 1963592); note: nearly all actives have a fitted effect of over 50% in size; note: potency is the fitted concentration of half-maximal effect
Beta-2 adrenergic receptor (Homo sapiens), sequence (P07550 whole entry, looked up): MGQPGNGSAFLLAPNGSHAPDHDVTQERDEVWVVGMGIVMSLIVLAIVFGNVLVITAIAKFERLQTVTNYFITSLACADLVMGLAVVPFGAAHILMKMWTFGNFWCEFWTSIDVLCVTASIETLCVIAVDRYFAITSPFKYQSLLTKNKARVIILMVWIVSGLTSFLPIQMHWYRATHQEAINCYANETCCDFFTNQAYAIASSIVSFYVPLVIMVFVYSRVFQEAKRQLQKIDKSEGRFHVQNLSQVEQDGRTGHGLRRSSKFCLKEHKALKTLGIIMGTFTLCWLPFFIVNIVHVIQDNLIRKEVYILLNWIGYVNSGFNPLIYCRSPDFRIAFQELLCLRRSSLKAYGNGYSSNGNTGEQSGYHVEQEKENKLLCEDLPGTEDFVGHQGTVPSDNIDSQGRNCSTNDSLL
Procedure, shortened: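 Cells (CHO, stable ADRB2 overexpression) incubated 18-20hr at 37C; compounds added from DMSO; agonist mix (1nM isoproterenol, 100uM IBMX, 25uM Ro-20-1724) added; 0.5hr RT; d2-cAMP and anti-cAMP-cryptate added; 1hr RT; 665/615 nm read.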

[13] = biological target: D(2) dopamine receptor (Homo sapiens) (UniProt P14416); test: Dopamine D2 receptor (DRD2) small molecule agonists, cell-based qHTS assay (AID 1963594); note: nearly all actives have a fitted effect of over 35% in size; note: potency is the fitted concentration of half-maximal effect
D(2) dopamine receptor (Homo sapiens), sequence (P14416 whole entry, looked up): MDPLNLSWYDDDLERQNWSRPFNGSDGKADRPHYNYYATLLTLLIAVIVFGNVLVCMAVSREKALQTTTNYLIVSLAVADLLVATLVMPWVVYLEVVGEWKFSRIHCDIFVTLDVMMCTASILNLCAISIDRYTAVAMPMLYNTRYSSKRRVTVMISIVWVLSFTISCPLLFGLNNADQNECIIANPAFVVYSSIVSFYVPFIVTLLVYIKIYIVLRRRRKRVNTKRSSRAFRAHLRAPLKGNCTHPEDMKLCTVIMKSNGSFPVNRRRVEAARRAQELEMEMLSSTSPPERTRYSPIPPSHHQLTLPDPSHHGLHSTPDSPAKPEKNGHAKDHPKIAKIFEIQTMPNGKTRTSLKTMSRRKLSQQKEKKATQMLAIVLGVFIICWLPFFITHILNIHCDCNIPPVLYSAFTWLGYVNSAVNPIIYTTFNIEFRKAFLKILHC
Procedure, shortened: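 HEK293 cells stably expressing human DRD2, pre-treated with PDE inhibitor Ro20-1724 (0.1 mM final) and compound 10 min at room temperature, then stimulated with NKH477 (200nM […]) for 30 min. cAMP read by HTRF (665/620 nm).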

[14] = biological target: D(2) dopamine receptor (Homo sapiens) (UniProt P14416); test: Dopamine D2 receptor (DRD2) small molecule antagonists, cell-based qHTS assay (AID 1963595; active = well fitted inhibition curve with a large enough effect in the signal ratio in the repeat runs, with a control signal flat; the % refers to the signal ratio; note: potency is the fitted concentration of half-maximal effect)
Procedure, shortened: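 HTRF cAMP read-out at 665 and 620 nm emission (340 nm excitation). Antagonist mode: compounds were tested against 12 nM quinpirole in DRD2-HEK293 cells, with 200 nM NKH477 raising cAMP and 0.1 mM Ro20-1724 blocking its breakdown.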

[15] = G protein-coupled receptor (GPCR) small molecule agonists, calcium flux assay: HEK293 wild type cell line counter screen (AID 1920065)
Procedure, shortened: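 Kinetic fluorescence at Ex/Em 480/540, recorded every second over 3 min, served as the read-out after compound addition. Each compound was tested at 15 concentrations in triplicate on cells pre-loaded with calcium dye for 1 h.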

[16] = p53 small molecule agonists, cell-based qHTS assay with rat liver microsomes (AID 1963578)
Procedure, shortened: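 Metabolic activation is supplied by rat liver microsomes with NADPH (each 0.5 mg/mL final). p53RE-bla cells incubate with compound 16 h at 37 C; reporter activity is measured by LiveBLAzer fluorescence.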

[17] = p53 small molecule agonists, cell-based qHTS assay (AID 1963582; active = well fitted activation curve with a large enough effect in the signal ratio in the repeat runs, not every such curve was filed as active; the % refers to the signal ratio)
Procedure, shortened: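 Reporter line: p53RE-bla. Pre-incubation 5 h, 37 C, 5% CO2; compound (DMSO, pin tool) 16 h, 37 C; B/G FRET substrate 2 h RT; fluorescence intensity read.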

[18] = biological target: 5-hydroxytryptamine receptor 2A (Homo sapiens) (UniProt P28223); test: 5-hydroxytryptamine receptor 2A (HTR2A) small molecule antagonists, cell-based qHTS assay (AID 1963586); note: nearly all actives have a fitted effect of over 45% in size; note: potency is the fitted concentration of half-maximal effect
Procedure, shortened: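 Antagonist-mode intracellular calcium assay: DOI (4 nM) added after 5 min compound pre-incubation at room temperature to dye-loaded HTR2A-CHO cells. Fluorescence followed for 3 min, sampled every second.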

[19] = biological target: Beta-2 adrenergic receptor (Homo sapiens) (UniProt P07550); test: Adrenergic beta2 receptor (ADRB2) small molecule agonists, cell-based qHTS assay (AID 1963593);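 note: CHO cells stably overexpressing human ADRB2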
Procedure, shortened: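 CHO cells stably over-expressing ADRB2 were plated overnight at 37C, then dosed with compounds plus a stimulation mix containing 100uM IBMX and 25uM Ro-20-1724 for 0.5hr at room temperature. cAMP was measured by HTRF competition, 1hr.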

[20] = p53 small molecule agonists, cell-based qHTS assay with human liver microsomes (AID 1963577);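 note: p53 response element beta-lactamase reporter cells with liver microsomes plus NADPH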
Procedure, shortened: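 Steps: plate p53RE-bla cells, incubate 5 h at 37 C; add compound in DMSO; add microsomes (0.5 mg/mL final) and NADPH (0.5 mg/mL final); incubate 16 h at 37 C; add LiveBLAzer, 2 h RT; read fluorescence.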

Row | SMILES | Potency [1] | Potency [2] | Potency [3] | Potency [4] | Potency [5] | Potency [6] | Potency [7] | Potency [8] | Potency [9] | Potency [10] | Potency [11] | Potency [12] | Potency [13] | Potency [14] | Potency [15] | Potency [16] | Potency [17] | Potency [18] | Potency [19] | Potency [20]
1 | OCCOc1cccc(OCCO)c1 | inactive | inactive | inactive | inactive | inactive | inactive | inactive | inactive | inactive | inactive | inactive | inactive | inactive | inactive | – | – | – | – | – | –
2 | CCO[C@H](Cc1ccc(OCCc2ccc(OS(C)(=O)=O)cc2)cc1)C(=O)O | inactive | inactive | inactive | – | inactive | inactive | inactive | inactive | inactive | inactive | – | inactive | inactive | – | inactive | – | – | – | – | –
3 | COc1ccc2c(c1)c(CC(=O)OC/C=C(\C)CC/C=C(\C)CCC=C(C)C)c(C)n2C(=O)c1ccc(Cl)cc1 | inactive | inactive | – | inactive | inactive | inactive | inactive | inactive | inactive | inactive | – | inactive | inactive | inactive | inactive | inactive | inactive | inactive | inactive | –
4 | O=C1[C@@H]2[C@H]3CC[C@H](C3)[C@@H]2C(=O)N1CCCCN1CCN(c2ncccn2)CC1 | inactive | inactive | inactive | inactive | inactive | – | inactive | inactive | inactive | inactive | inactive | inactive | 0.0944 µM (active) | – | inactive | – | – | – | inactive | –
5 | CC1(C)[C@H](C(=O)O)N2C(=O)C[C@H]2S1(=O)=O | inactive | inactive | inactive | – | – | – | – | – | – | inactive | – | inactive | inactive | inactive | – | – | inactive | – | – | –
6 | CC(C)(Cc1c[nH]c2ccccc12)NCC(O)COc1ccccc1C#N (configuration not stated) | inactive | inactive | inactive | – | – | – | inactive | inactive | inactive | inactive | – | 0.0067 µM (active) | inactive | inactive | inactive | – | – | – | – | –
7 | CC(C)COCC(CN(Cc1ccccc1)c1ccccc1)N1CCCC1 (configuration not stated) | 26.6 µM (active) | inactive | – | inactive | – | inactive | 19 µM (active) | inactive | inactive | – | – | 26.6 µM (active) | inactive | 29.8 µM (active) | inactive | inactive | inactive | 6.5 µM (active) | – | inactive
8 | CC1(COc2ccc(CC3SC(=O)NC3=O)cc2)CCCCC1 (configuration not stated) | inactive | 29.8 µM (active) | inactive | – | inactive | inactive | – | – | – | – | – | – | – | inactive | – | inactive | inactive | – | inactive | inactive
9 | CC(=O)OCC(=O)[C@@]1(O)CC[C@H]2[C@@H]3CCC4=CC(=O)CC[C@]4(C)[C@H]3C(=O)C[C@@]21C | inactive | inactive | inactive | inactive | inactive | inactive | – | – | – | inactive | inactive | inactive | inactive | inactive | inactive | – | – | – | – | –
10 | CC/C(=C(\c1ccc(O)cc1)c1ccc(OCCN(C)C)cc1)c1ccccc1 | 30.7 µM (active) | inactive | inactive | 20.5 µM (active) | – | – | – | inactive | – | – | – | – | inactive | – | inactive | – | – | inactive | inactive | –
11 | CCCCOC(=O)CCC(C)=O | inactive | inactive | – | – | inactive | – | inactive | inactive | inactive | inactive | inactive | inactive | inactive | inactive | inactive | – | – | inactive | – | –
12 | N#Cc1ccc(C(c2ccc(C#N)cc2)n2cncn2)cc1 | inactive | inactive | – | inactive | inactive | inactive | – | – | – | – | inactive | inactive | inactive | inactive | inactive | – | – | – | inactive | –
13 | CC/C(=C(/c1ccc(O)cc1)c1ccc(OCCN(C)C)cc1)c1ccccc1 | 18 µM (active) | inactive | inactive | 26.9 µM (active) | – | – | 28.8 µM (active) | 13.9 µM (active) | – | – | – | – | inactive | – | inactive | – | – | – | – | –
14 | CCCCCCCCCCCCCCCCN | inactive | inactive | – | inactive | inactive | inactive | 23.9 µM (active) | inactive | inactive | inactive | inactive | inactive | inactive | – | inactive | – | inactive | – | – | inactive
15 | Cc1cccc(C)c1NC(=O)C(C)N (configuration not stated) | inactive | inactive | – | inactive | inactive | inactive | – | – | – | inactive | inactive | – | inactive | inactive | inactive | inactive | – | – | inactive | inactive
